Consider 86 sequences from PMC10668032, “Altered binding affinity of SIX1-Q177R correlates with enhanced WNT5A and WNT pathway effector expression in Wilms tumor”.

Over roughly 33,000 sequences, “e-score” has its median near -0.05; the highest 2% begin near 0.38. The sample as a whole holds a higher share of the highest values than the screen did.

This assay has as its target T1, SIX1-Q177R homeodomain (human, UniProt Q15475 108-198, Q177R).
T1 sequence: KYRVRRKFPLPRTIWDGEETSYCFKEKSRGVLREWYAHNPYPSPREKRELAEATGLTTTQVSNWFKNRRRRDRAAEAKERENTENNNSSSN
Kind of assay: universal protein binding microarray; Universal all-10-mer PBM (8x60K, AMADID 030236), 300 nM GST-tagged protein, Alexa Fluor 488 anti-GST; buffer, salt, pH and temperature not stated (as in Berger); high values mean tight binding. Particulars: protein: ivt; tags: N-terminal GST; dsDNA, one strand shown. The method in brief: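 After in vitro transcription/translation, GST-tagged homeodomains were quantified against a recombinant GST standard curve by anti-GST western blot. They were then placed in duplicate at 300 nM final concentration on universal 'all 10-mer' protein binding microarrays of 8×60K format.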
ACACGGGA: the binding signal stood at 0.411 ± 0.00748 E-score.
As for GACACCTA, the binding signal worked out at 0.463 ± 0.00697 E-score.
With GGATACCC the figure was 0.403 ± 0.00919 E-score; with CCTGTGTA, 0.192 ± 0.0408 E-score; with ATACCCTA, 0.312 ± 0.0168 E-score.
With ACCCGTAA the figure was 0.264 ± 0.0395 E-score; with ACCCTGGG, 0.238 ± 0.00896 E-score.
The same measure for TCCATGGA: 0.1596 ± 0.000424 E-score.
Take GCAAACAC: the binding signal amounted to 0.351 ± 0.00619 E-score.
With CCCCACCG the figure was 0.228 ± 0.054 E-score.
The same measure for CCCTACCA: 0.167 ± 0.0194 E-score; for TAAACACA: 0.214 ± 0.0172 E-score.
With ACACTCAT the figure was 0.388 ± 0.0116 E-score.
For AGGGGGTA, the binding signal worked out at 0.358 ± 0.00366 E-score.
The same measure for CATCCGGG: 0.156 ± 0.00322 E-score.
With AAGAGGTG the figure was 0.368 ± 0.00802 E-score; with ACACTTGC, 0.363 ± 0.0273 E-score; with ACTCCAGG, 0.228 ± 0.00384 E-score.
With CCGAGACA the figure was 0.274 ± 0.00602 E-score.
Take ACCCTTTC: the binding signal stood at 0.194 ± 0.0513 E-score.
With ACCCGGTG the figure was 0.3599 ± 0.0016 E-score; with ATTCGCAA, 0.162 ± 0.0131 E-score; with CACACTTC, 0.205 ± 0.0263 E-score.
In the case of ACACGCAT, the binding signal is 0.383 ± 0.00385 E-score.
The same measure for GTAAACAC: 0.375 ± 0.00722 E-score.
The same measure for ACCTACAC: 0.4302 ± 0.00419 E-score; for AGCACCAT: 0.16 ± 0.0114 E-score.
With ACCCTTAC the figure was 0.158 ± 0.0125 E-score.
Consider ATAGTGTC, for which the binding signal was determined as 0.3846 ± 0.00175 E-score.
With CACGTGTA the figure was 0.4 ± 0.0127 E-score.
The same measure for ACCCCCGA: 0.298 ± 0.0252 E-score; for AGTGTAGA: 0.369 ± 0.0196 E-score.
The same measure for TGGTGCAA: 0.169 ± 0.0456 E-score; for AAAGGGGT: 0.162 ± 0.0302 E-score; for AGCGAGTG: 0.268 ± 0.0193 E-score.
For ACAAGGGT, the binding signal was found to be 0.21 ± 0.00286 E-score.
Take TACTGATA: the binding signal worked out at 0.192 ± 0.0304 E-score.
ACCCACAC: the binding signal was found to be 0.348 ± 0.0152 E-score.
With CGAGGCAA the figure was 0.186 ± 0.00832 E-score; with AGATAGAC, 0.154 ± 0.0062 E-score.
With GCACCAGA the figure was 0.181 ± 0.0305 E-score; with ACACCCCA, 0.4705 ± 0.00327 E-score.
With ACCCTGTG the figure was 0.207 ± 0.0277 E-score.
GGGACACA: the binding signal turned out to be 0.232 ± 0.0537 E-score.
The same measure for ACGACACA: 0.273 ± 0.0776 E-score; for GAGTAACA: 0.24 ± 0.0048 E-score; for CACCAAAA: 0.217 ± 0.0236 E-score.
Turning to CCCCGCCC, the binding signal amounted to 0.223 ± 0.0451 E-score.
Consider GTGTCGAA, for which the binding signal amounted to 0.448 ± 0.00926 E-score.
The same measure for GAGGGTTA: 0.185 ± 0.00774 E-score.
The same measure for CCGTGTTC: 0.384 ± 0.0141 E-score.
With CACCTTCA the figure was 0.241 ± 0.0302 E-score; with AACACGGA, 0.372 ± 0.0198 E-score; with CACCCTTC, 0.31 ± 0.0119 E-score.
Consider TACACGAA, for which the binding signal is 0.3773 ± 0.000856 E-score.
The same measure for GCCGTGTA: 0.419 ± 0.00774 E-score.
With CGCACCCG the figure was 0.245 ± 0.0361 E-score; with CAGGGTGG, 0.161 ± 0.0171 E-score; with GACTCCCC, 0.161 ± 0.0189 E-score.
The same measure for CCCGATCC: 0.2392 ± 0.00171 E-score.
For ATCCGACC, the binding signal turned out to be 0.153 ± 0.0521 E-score.
On to ACCCCCGT, for which the binding signal turned out to be 0.273 ± 0.0189 E-score.
With GACACATA the figure was 0.234 ± 0.0761 E-score.
The same measure for CGTACCCC: 0.24 ± 0.0402 E-score; for AATGACCC: 0.181 ± 0.0204 E-score; for ACCATGGT: 0.2 ± 0.05 E-score.
With GAGACCCC the figure was 0.225 ± 0.0263 E-score; with GTATTCTA, 0.1741 ± 0.00132 E-score.
As for CCCCCCGG, the binding signal was 0.254 ± 0.0183 E-score.
Regarding CAACGACA, the binding signal was found to be 0.197 ± 0.0113 E-score.
The same measure for AACCACAC: 0.281 ± 0.0163 E-score; for ATGGTACA: 0.18 ± 0.0214 E-score.
The same measure for GTGTCCCA: 0.442 ± 0.019 E-score; for ACCACGGA: 0.178 ± 0.0145 E-score.
The same measure for ATTAAAAC: 0.158 ± 0.019 E-score; for AGGTAGTG: 0.2489 ± 0.00187 E-score.
For the sequence GACTCCAC, the binding signal stood at 0.211 ± 0.00527 E-score.
With CTAGATAC, the binding signal amounted to 0.165 ± 0.0452 E-score.
With AAAAGGTG the figure was 0.195 ± 0.0717 E-score; with AGGCGGGG, 0.159 ± 0.0183 E-score.
With ACCCTGCT the figure was 0.19 ± 0.00245 E-score.
With GCCGATCC the figure was 0.19 ± 0.00748 E-score; with ACTGGTAC, 0.192 ± 0.00471 E-score; with GACACCGC, 0.487 ± 0.00552 E-score.
On to ACCCAGGC, for which the binding signal was 0.162 ± 0.0568 E-score.
With CCACACGG the figure was 0.197 ± 0.0212 E-score.
